From PubChem BioAssay (EPA / NIEHS)
The source made the active and inactive calls. The calls were made as follows: active = hit-call score of the fitted dose curve at least 0.9, where 1 is the maximum; inactive = score below 0.9.

Test: CCTE_Shafer_MEA_acute_per_network_burst_electrodes_number_mean: CCTE's Neural Acute Assay for Mean Number of Electrodes in a Network Burst, Shafer Lab (AID 2284021);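 also: curves fitted for decreases only so hits reduce electrodes per burst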
Experimental: CCTE_Shafer_MEA_acute assay is conducted using Axion Biosystems 48 well microelectrode array (MEA) plates and Maestro recording system. Each well of the MEA plate contains a grid of 16 microelectrodes embedded in the culture surface. Electrically active cells, such as neurons, can be cultured over the electrodes, and electrical activity in these cells can be recorded extracellularly. The spontaneous firing of neurons is captured from each electrode on a microsecond timescale providing both temporally and spatially precise data. […] The CCTE_Shafer_MEA_acute assay uses primary cultures of rat cortical neurons. As these cultures mature over time, neural networks develop functional activity and form cohesive networks in which electrical activity can be highly coordinated. Baseline 40-minute recordings are made on days post-plating 13 or 15, followed by a secondary 40-minute recording after chemical exposure.CCTE_Shafer_MEA_acute_per_network_burst_electrodes_number_mean is a component of the CCTE_Shafer_MEA_acute assay. It measures the average number of electrodes with activity during a network burst (a temporally-clustered group of action potential firing across multiple electrodes) in a recording in a microelectrode array (MEA) using Axion Biosystems Maestro 768 channel amplifier with the AxIS adaptive spike detector. The recordings before and after chemical treatment are used to calculate a percent change in the mean number of electrodes participating in network bursts in each well.Data from the assay component CCTE_Shafer_MEA_acute_per_network_burst_electrodes_number_mean was analyzed into 1 assay endpoint. This assay endpoint, CCTE_Shafer_MEA_acute_per_network_burst_electrodes_number_mean, was analyzed in the negative analysis fitting direction relative to DMSO as the negative control and baseline of activity. Using a type of functional reporter, gain or loss-of-signal activity can be used to understand electrical activity.
Spontaneous activity in the cortical cultures was recorded using an Axion Biosystems Maestro 768 channel amplifier and Axion Integrated Studios (AxIS) v1.8 (or later) software. The amplifier recorded from all channels simultaneously (gain = 1200 x; sampling rate = 12.5 kHz/channel): raw signals were filtered with a Butterworth band-pass filter (300-5000 Hz), which filters out slower local field potentials leaving only fast potentials, i.e., "spikes", arising from extracellular currents associated with action potentials (Pine 2006; Wheeler and Nam 2011). On-line spike detection of filtered signals was conducted with the AxIS adaptive spike detector, using a threshold of 8x the root mean squared (rms) noise on each channel. Any electrodes with rms noise levels greater than 5 uV were grounded (e.g., no data were recorded). Once grounded, an electrode was grounded for the duration of the experiment. All recordings were conducted at 37 C. Wells were deemed usable if on the day of the exposure >/= 10 electrodes were active (defined as >/= 5 spikes/min). On DIV 13 or 15, a minimum of three wells from one cortical culture preparation were treated with each compound (0.03-40 uM). Prior to recording baseline activity, each mwMEA plate was placed in the Maestro at 37 C and allowed to sit for 20 min while firing rates stabilized. Baseline activity (40 min) was recorded before the addition of each compound. An additional 40 min of spontaneous activity was recorded in the presence of each compound. Changes in network parameters relative to baseline were assessed following compound treatment.

SMILES	outcome	AC50
Cc1cc(C(F)(C(F)(F)F)C(F)(F)F)ccc1NC(=O)c1cccc(I)c1C(=O)NC(C)(C)CS(C)(=O)=O	inactive	
Oc1cc(Cl)c(Cl)cc1Cl	inactive	
N#Cc1cccnc1	inactive	
Cc1ccccc1OP(=O)(Oc1ccccc1C)Oc1ccccc1C	inactive	
OCCCCO	inactive	
CS(=O)(=O)c1ccc(C(=O)C2C(=O)CCCC2=O)c(Cl)c1COCC(F)(F)F	inactive	
CC(C)(C)c1ccccc1O	inactive	
CC1(C)[C@H](C(=O)O[C@H](C#N)c2cccc(Oc3ccccc3)c2)[C@@H]1/C=C(\Cl)C(F)(F)F		818 nM (active)
CN(C)C(=S)S	inactive	
O=C(Cc1ccccc1)OCCc1ccccc1	inactive	
CCCCOC(=O)COC(=O)c1ccccc1C(=O)OCCCC	inactive	
CC(C)[C@@H](Nc1ccc(C(F)(F)F)cc1Cl)C(=O)OC(C#N)c1cccc(Oc2ccccc2)c1 (stereo not given in full)		310 nM (active)
Clc1cccc(Cl)c1Cl	inactive	
CCCCCCCCCCCCc1cccc(S(=O)(=O)O)c1	inactive	
Oc1ccc(Cc2ccc(O)cc2)cc1	inactive	
